# In the supplement of paper PMC10037445:
# In all, about 2,900 compounds were measured (“NF-kB SEAP reporter activity, fold change vs agonist alone”: median about 0.99, highest 2% from about 2.6 on). Shown is part of a subset that was picked to be rich in the highest values.
# Tests used:
# RAW-Dual [1] = test: NF-kB SEAP reporter activity, fold change vs agonist alone; cytotoxicity flag (confluency mask): not cytotoxic; higher = enhanced NF-kB activity
# Method in brief: (§1)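 Supernatant from RAW-Dual macrophages was read after 20 hours for IRF by QuantiLuc luminescence and for NF-κB by QuantiBlue absorbance at 620 nm. The cells (50,000 cells/well in DMEM, 384-well plates, 37 °C, 5% CO2) had received 50 nL of library stock by pin tool and, 1 h later, a PRR agonist. Reporter activity is expressed relative to agonist-alone wells as fold change, and wells were flagged cytotoxic if IncuCyte confluency was under 70% of agonist controls in both mask sets.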
# RAW-Dual [2] = test: NF-kB SEAP reporter activity, fold change vs agonist alone; higher = enhanced NF-kB activity
# Method in brief: as §1
# RAW-Dual [3] = test: NF-kB SEAP reporter activity, fold change vs agonist alone; cytotoxicity flag (confluency mask): cytotoxic (confluency <70% of control); higher = enhanced NF-kB activity
# Method in brief: as §1
# [4] = agonist: ODN 1826 (TLR9) 0.5 ug/mL
# [5] = agonist: Pam2CSK4 (TLR2/6) 0.1 ug/mL
# [6] = agonist: Pam3CSK4 (TLR2/1) 0.1 ug/mL
# [7] = library stock concentration (final ~1000-fold dilution): 10 mM, cytotoxicity flag (confluency mask): not cytotoxic, agonist: Imiquimod (TLR7) […]
# [8] = library stock concentration (final ~1000-fold dilution): 10 mM, cytotoxicity flag (confluency mask): not cytotoxic, agonist: MPLA (TLR4) […]
smiles,measurement,setting,value
CC1CCOC2Cn3cc(C(=O)NCc4ccc(F)cc4F)c(=O)c(O)c3C(=O)N12 (centres undefined) (library stock concentration (final ~1000-fold dilution): 10 mM),NF-kB SEAP reporter activity,RAW-Dual [1]; agonist: LPS (TLR4) 0.1 ug/mL,0.989
same,NF-kB SEAP reporter activity,RAW-Dual [1]; [4],0.999
same,NF-kB SEAP reporter activity,RAW-Dual [1]; [5],1.09
same,NF-kB SEAP reporter activity,RAW-Dual [1]; [6],0.921
CC1CCOC2Cn3cc(C(=O)NCc4ccc(F)cc4F)c(=O)c(O)c3C(=O)N12 (centres undefined),NF-kB SEAP reporter activity,"RAW-Dual [2]; library stock concentration (final ~1000-fold dilution): 2 mM, cytotoxicity flag (confluency mask): not cytotoxic, agonist: MPLA (TLR4) […]",0.994
same,NF-kB SEAP reporter activity,RAW-Dual [2]; [7],1.18
same,NF-kB SEAP reporter activity,RAW-Dual [2]; [8],0.999
CCOC(=O)C(CCc1ccccc1)NC1CCc2ccccc2N(CC(=O)O)C1=O.Cl (centres undefined),NF-kB SEAP reporter activity,RAW-Dual [2]; [7],0.99
same,NF-kB SEAP reporter activity,RAW-Dual [2]; [8],0.958
CCOC(=O)C(CCc1ccccc1)NC1CCc2ccccc2N(CC(=O)O)C1=O.Cl (centres undefined) (library stock concentration (final ~1000-fold dilution): 10 mM),NF-kB SEAP reporter activity,RAW-Dual [1]; agonist: LPS (TLR4) 0.1 ug/mL,0.997
same,NF-kB SEAP reporter activity,RAW-Dual [1]; [4],0.98
same,NF-kB SEAP reporter activity,RAW-Dual [1]; [5],1.03
same,NF-kB SEAP reporter activity,RAW-Dual [1]; [6],0.994
CC(C(=O)O)c1ccc(C(=O)c2cccs2)cc1 (centres undefined) (library stock concentration (final ~1000-fold dilution): 10 mM),NF-kB SEAP reporter activity,RAW-Dual [1]; agonist: LPS (TLR4) 0.1 ug/mL,1.19
same,NF-kB SEAP reporter activity,RAW-Dual [1]; [4],0.999
same,NF-kB SEAP reporter activity,RAW-Dual [1]; [5],1.06
same,NF-kB SEAP reporter activity,RAW-Dual [1]; [6],1.07
CC(C(=O)O)c1ccc(C(=O)c2cccs2)cc1 (centres undefined),NF-kB SEAP reporter activity,RAW-Dual [2]; [7],0.601
same,NF-kB SEAP reporter activity,RAW-Dual [2]; [8],0.825
CCCS(=O)c1ccc2nc(NC(=O)OC)[nH]c2c1 (centres undefined),NF-kB SEAP reporter activity,RAW-Dual [2]; [7],1.04
same,NF-kB SEAP reporter activity,RAW-Dual [2]; [8],0.808
COC(=O)Nc1nc2ccc(C(=O)c3cccs3)cc2[nH]1 (library stock concentration (final ~1000-fold dilution): 10 mM),NF-kB SEAP reporter activity,RAW-Dual [3]; agonist: LPS (TLR4) 0.1 ug/mL,2.52
same,NF-kB SEAP reporter activity,RAW-Dual [3]; [4],3.14
same,NF-kB SEAP reporter activity,RAW-Dual [3]; [5],1.85
same,NF-kB SEAP reporter activity,RAW-Dual [3]; [6],1.76
COC(=O)Nc1nc2ccc(C(=O)c3cccs3)cc2[nH]1,NF-kB SEAP reporter activity,"RAW-Dual [2]; library stock concentration (final ~1000-fold dilution): 10 mM, cytotoxicity flag (confluency mask): cytotoxic (confluency <70% of control), agonist: Imiquimod (TLR7) […]",2.68
same,NF-kB SEAP reporter activity,"RAW-Dual [2]; library stock concentration (final ~1000-fold dilution): 10 mM, cytotoxicity flag (confluency mask): cytotoxic (confluency <70% of control), agonist: MPLA (TLR4) […]",2.1
CCCS(=O)c1ccc2nc(NC(=O)OC)[nH]c2c1 (centres undefined) (library stock concentration (final ~1000-fold dilution): 10 mM),NF-kB SEAP reporter activity,RAW-Dual [1]; agonist: LPS (TLR4) 0.1 ug/mL,1.06
same,NF-kB SEAP reporter activity,RAW-Dual [1]; [4],0.948
same,NF-kB SEAP reporter activity,RAW-Dual [1]; [5],1.05
same,NF-kB SEAP reporter activity,RAW-Dual [1]; [6],1.09
CCCS(=O)(=O)NC1CC(N(C)c2ncnc3[nH]ccc23)C1 (centres undefined),NF-kB SEAP reporter activity,RAW-Dual [2]; [7],0.73
same,NF-kB SEAP reporter activity,RAW-Dual [2]; [8],0.764
CCCS(=O)(=O)NC1CC(N(C)c2ncnc3[nH]ccc23)C1 (centres undefined) (library stock concentration (final ~1000-fold dilution): 10 mM),NF-kB SEAP reporter activity,RAW-Dual [1]; agonist: LPS (TLR4) 0.1 ug/mL,0.584
same,NF-kB SEAP reporter activity,RAW-Dual [1]; [4],0.746
same,NF-kB SEAP reporter activity,RAW-Dual [1]; [5],0.786
same,NF-kB SEAP reporter activity,RAW-Dual [1]; [6],0.875
Cl.O=C1c2cccc3c2C(CCC3)CN1C1CN2CCC1CC2 (centres undefined) (library stock concentration (final ~1000-fold dilution): 10 mM water),NF-kB SEAP reporter activity,RAW-Dual [1]; agonist: LPS (TLR4) 0.1 ug/mL,0.985
same,NF-kB SEAP reporter activity,RAW-Dual [1]; [4],0.593
same,NF-kB SEAP reporter activity,RAW-Dual [1]; [5],0.966
same,NF-kB SEAP reporter activity,RAW-Dual [1]; [6],0.917
Cl.O=C1c2cccc3c2C(CCC3)CN1C1CN2CCC1CC2 (centres undefined),NF-kB SEAP reporter activity,"RAW-Dual [2]; library stock concentration (final ~1000-fold dilution): 10 mM water, cytotoxicity flag (confluency mask): not cytotoxic, agonist: Imiquimod (TLR7) […]",0.577
same,NF-kB SEAP reporter activity,"RAW-Dual [2]; library stock concentration (final ~1000-fold dilution): 10 mM water, cytotoxicity flag (confluency mask): not cytotoxic, agonist: MPLA (TLR4) […]",0.711
CCN(CC)CCNC(=O)c1c(C)[nH]c(/C=C2\C(=O)Nc3ccc(F)cc32)c1C.O=C(O)CC(O)C(=O)O (library stock concentration (final ~1000-fold dilution): 10 mM),NF-kB SEAP reporter activity,RAW-Dual [1]; agonist: LPS (TLR4) 0.1 ug/mL,0.295
same,NF-kB SEAP reporter activity,RAW-Dual [1]; [4],0.21
same,NF-kB SEAP reporter activity,RAW-Dual [1]; [5],0.27
same,NF-kB SEAP reporter activity,RAW-Dual [1]; [6],0.317
CCN(CC)CCNC(=O)c1c(C)[nH]c(/C=C2\C(=O)Nc3ccc(F)cc32)c1C.O=C(O)CC(O)C(=O)O,NF-kB SEAP reporter activity,RAW-Dual [2]; [7],0.892
same,NF-kB SEAP reporter activity,RAW-Dual [2]; [8],0.292
Cc1nn(CC(F)(F)F)cc1Nc1ncc(Br)c(NCc2ccc(S(N)(=O)=O)cc2)n1 (library stock concentration (final ~1000-fold dilution): 10 mM),NF-kB SEAP reporter activity,RAW-Dual [1]; agonist: LPS (TLR4) 0.1 ug/mL,0.744
same,NF-kB SEAP reporter activity,RAW-Dual [1]; [4],1.28
same,NF-kB SEAP reporter activity,RAW-Dual [1]; [5],1.17
same,NF-kB SEAP reporter activity,RAW-Dual [1]; [6],1.54
Cc1nn(CC(F)(F)F)cc1Nc1ncc(Br)c(NCc2ccc(S(N)(=O)=O)cc2)n1,NF-kB SEAP reporter activity,RAW-Dual [2]; [7],1.38
same,NF-kB SEAP reporter activity,RAW-Dual [2]; [8],1.33
CSCC(N)C(=O)O (centres undefined),NF-kB SEAP reporter activity,RAW-Dual [2]; [7],0.816
same,NF-kB SEAP reporter activity,RAW-Dual [2]; [8],0.97
O=C(/C=C/c1cccnc1)c1ccncc1,NF-kB SEAP reporter activity,RAW-Dual [2]; [7],0.871
same,NF-kB SEAP reporter activity,RAW-Dual [2]; [8],0.953
CSCC(N)C(=O)O (centres undefined) (library stock concentration (final ~1000-fold dilution): 10 mM),NF-kB SEAP reporter activity,RAW-Dual [1]; agonist: LPS (TLR4) 0.1 ug/mL,1.3
same,NF-kB SEAP reporter activity,RAW-Dual [1]; [4],1.03
same,NF-kB SEAP reporter activity,RAW-Dual [1]; [5],1.12
same,NF-kB SEAP reporter activity,RAW-Dual [1]; [6],1.08
Nc1ccc(F)cc1NC(=O)c1ccc(CNC(=O)/C=C/c2cccnc2)cc1,NF-kB SEAP reporter activity,RAW-Dual [2]; [7],1.65
same,NF-kB SEAP reporter activity,RAW-Dual [2]; [8],1.89
Nc1ccc(F)cc1NC(=O)c1ccc(CNC(=O)/C=C/c2cccnc2)cc1 (library stock concentration (final ~1000-fold dilution): 10 mM),NF-kB SEAP reporter activity,RAW-Dual [1]; agonist: LPS (TLR4) 0.1 ug/mL,3.7
same,NF-kB SEAP reporter activity,RAW-Dual [1]; [4],3.18
same,NF-kB SEAP reporter activity,RAW-Dual [1]; [5],0.749
same,NF-kB SEAP reporter activity,RAW-Dual [1]; [6],1.53
O=C(/C=C/c1cccnc1)NCCCCC1CCN(C(=O)c2ccccc2)CC1,NF-kB SEAP reporter activity,RAW-Dual [2]; [7],1.06
same,NF-kB SEAP reporter activity,RAW-Dual [2]; [8],0.719
O=C(/C=C/c1cccnc1)NCCCCC1CCN(C(=O)c2ccccc2)CC1 (library stock concentration (final ~1000-fold dilution): 10 mM),NF-kB SEAP reporter activity,RAW-Dual [1]; agonist: LPS (TLR4) 0.1 ug/mL,0.56
same,NF-kB SEAP reporter activity,RAW-Dual [1]; [4],1.07
same,NF-kB SEAP reporter activity,RAW-Dual [1]; [5],0.67
same,NF-kB SEAP reporter activity,RAW-Dual [1]; [6],0.537
O=C(/C=C/c1cccnc1)c1ccncc1 (library stock concentration (final ~1000-fold dilution): 10 mM),NF-kB SEAP reporter activity,RAW-Dual [1]; agonist: LPS (TLR4) 0.1 ug/mL,1.03
same,NF-kB SEAP reporter activity,RAW-Dual [1]; [4],0.938
same,NF-kB SEAP reporter activity,RAW-Dual [1]; [5],1.21
same,NF-kB SEAP reporter activity,RAW-Dual [1]; [6],1.05
